# ± gives the standard deviation.
# Assays:
# Details in all cases: modulator concentration 10 µM
# [1] = system: RAW-Dual (murine macrophage reporter line); experiment: NF-kB reporter (SEAP) activity fold change vs agonist alone; higher = enhanced NF-kB activity
# Summary of the method: (§1)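 In 384-well plates holding 50 000 RAW-Dual murine macrophage reporter cells per well, compound at 10 μM final was pre-incubated for 1 hour at 37 °C, after which a PRR agonist was added overnight. Supernatant SEAP read with QUANTI-Blue at 620 nm absorbance reported NF-κB, and Lucia luciferase read with QUANTI-Luc luminescence reported IRF. Fold change values come from dividing each reporter signal by the mean of agonist-only control wells on the same plate, averaged over replicate plates with propagated errors.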
# [2] = system: RAW-Dual (murine macrophage reporter line); experiment: IRF reporter (Lucia luciferase) activity fold change vs agonist alone; higher = enhanced IRF activity
# Summary of the method: as §1
# [3] = system: RAW-Dual (murine macrophage reporter line); experiment: viability score (confluency relative to resting cells, overnight) (fraction); higher = more viable, active = viable (0.7 or more)
# Summary of the method: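 RAW-Dual macrophages in 384-well plates were exposed overnight to compound at 10 μM final. Confluency was imaged with IncuCyte, and two confluency masks were generated with IncuCyte software over all imaged wells. The viability score is confluency expressed relative to resting cells. Compounds were called viable if both masks exceeded 70% of resting cells.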
# [4] = agonist: CpG ODN 1826 0.5 ug/mL
SMILES,"NF-kB reporter [1, 4]",NF-kB reporter ([1]; agonist: LPS 0.1 ug/mL),NF-kB reporter ([1]; agonist: MPLA […]),IRF reporter ([2]; agonist: 3'3'-cGAMP 10 ug/mL),IRF reporter ([2]; agonist: LPS 0.1 ug/mL),IRF reporter ([2]; agonist: MPLA […]),viability score [3]
O=C(O)CCCCC1CCSS1 (centres undefined),0.761 ± 0.034,0.968 ± 0.077,1.05 ± 0.056,1.03 ± 0.047,1.33 ± 0.33,1.51 ± 0.52,0.978 (active)
CCOC(=O)C1=C(C)NC(C)=C(C(=O)OC)C1c1ccco1 (centres undefined),1.03 ± 0.17,0.955 ± 0.1,1.03 ± 0.086,0.95 ± 0.037,1.14 ± 0.18,1.2 ± 0.25,1.01 (active)
COC(=O)[C@H](c1ccccc1Cl)N1CCc2sccc2C1.O=S(=O)(O)O,0.811 ± 0.21,0.993 ± 0.28,1.06 ± 0.12,1.11 ± 0.081,1.02 ± 0.29,0.955 ± 0.22,0.954 (active)
C=CC(=O)N1CCC(Oc2cc3c(Nc4ccc(Cl)c(Cl)c4F)ncnc3cc2OC)CC1,0.879 ± 0.037,0.909 ± 0.095,1.05 ± 0.061,1.08 ± 0.064,1.36 ± 0.3,1.49 ± 0.48,0.97 (active)
O=C(NC1CCCCC1)N(Cc1cnc2ccccn12)c1ccccc1,1.01 ± 0.1,1.14 ± 0.088,1.15 ± 0.059,0.997 ± 0.044,1.06 ± 0.053,1.05 ± 0.16,0.995 (active)
COc1ccc2c3c1O[C@H]1C[C@@H](O)C=C[C@@]31CCN(C)C2 [Prestw-588],1.13 ± 0.077,1.07 ± 0.091,0.95 ± 0.038,0.997 ± 0.056,0.987 ± 0.046,0.923 ± 0.16,0.998 (active)
COc1cccc(CC(=O)Nc2ccc(CC(=O)N3CCC(O)CC3)cc2)c1,1.07 ± 0.35,1.06 ± 0.091,1.06 ± 0.074,0.884 ± 0.03,1.1 ± 0.13,1.37 ± 0.19,0.945 (active)

# Source: the supplement of paper PMC10646978
